Compound activity (PubChem)
D2 PAM-1: Beta-Arrestin HTS for Positive Allosteric Modulators of the Human D2 Dopamine Receptor: Potentiators | D(2) dopamine receptor (Homo sapiens), P14416 | DiscoveRx D2 beta-arrestin cells, luminescence, 90 min; 100% = 57 uM dopamine signal | potentiation, % (concentration not given with the values) | 360,000 tested, 0.23% active | AID 624464, 2012; in the data active means potentiation above about 50%; inconclusive means mostly about 30% to 49%
Target sequence (P14416 whole entry, looked up): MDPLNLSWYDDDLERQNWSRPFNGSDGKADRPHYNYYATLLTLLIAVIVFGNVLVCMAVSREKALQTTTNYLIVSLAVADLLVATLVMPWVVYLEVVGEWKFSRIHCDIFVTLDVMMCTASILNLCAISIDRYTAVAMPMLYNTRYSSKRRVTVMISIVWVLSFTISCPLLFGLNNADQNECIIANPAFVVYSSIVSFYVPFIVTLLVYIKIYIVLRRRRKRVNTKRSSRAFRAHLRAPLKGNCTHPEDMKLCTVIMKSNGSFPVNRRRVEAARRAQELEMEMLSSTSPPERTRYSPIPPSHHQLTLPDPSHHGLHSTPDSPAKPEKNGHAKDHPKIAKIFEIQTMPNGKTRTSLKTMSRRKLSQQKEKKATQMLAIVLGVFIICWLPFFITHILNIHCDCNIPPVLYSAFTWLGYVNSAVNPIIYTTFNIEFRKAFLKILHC
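D2 cells co-treated with compound plus 50 nM dopamine (EC20) for 90 min at 37 deg C to detect potentiation. Beta-arrestin recruitment was read as enzyme-fragment luminescence after 1 h at ambient temperature. Full response was set by 57 uM dopamine.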
D2 ag-1: Beta-Arrestin HTS for Positive Allosteric Modulators of the Human D2 Dopamine Receptor: Agonists. DiscoveRx PathHunter D2 beta-arrestin, luminescence, 90 min; 100% = 57 uM dopamine signal. activation, % (no concentration beside the values). 360,000 tested, 0.084% active; in the data active means activation above about 40%; inconclusive means between about 15% and that limit
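Agonist mode: compounds alone added to overnight-plated D2 PathHunter cells for 90 min at 37 C, with 57 uM final dopamine (EC100) defining full response. Beta-arrestin recruitment detected by chemiluminescent reagent, read after 1 h at ambient temperature.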
D2 ag-2: HTS Assay for Allosteric Agonists of the Human D2 Dopamine Receptor: Primary Screen for Agonists. D(2) dopamine receptor (Homo sapiens), P14416. AID 485358, 2010. activation, % at 2 µM. HEK293 T-REx D2 cells, calcium flux agonist mode. 340,000 tested, 0.53% active;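 active means activation over 3 SD above normal in the single-dose calcium agonist read, cut at about 30% in these data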; further: 0% is about no effect
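Tetracycline-induced HEK293 T-REx cells with force-coupled D2 receptor, plated overnight at 30 C, loaded with no-wash calcium dye. After a 10 s baseline, compound was pin-added and calcium flux read kinetically for 180 s; calcium rises flagged agonists.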
D2 antagonist: HTS Assay for Allosteric Antagonists of the Human D2 Dopamine Receptor: Primary Screen for Antagonists | inhibition, % at 10 µM | HEK293 TREx D2 cells, calcium flux, dopamine EC80 | 340,000 tested, 2% active | D(2) dopamine receptor (Homo sapiens), P14416 | AID 485344, 2010; in the data active means inhibition above about 30%; inactive means below that, where a call was filed; further: 0% is about no effect
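In this primary screen, negative modulation is detected by tracking calcium flux after an EC80 dopamine challenge in inducible HEK293 T-REx D2 cells preexposed to test compound for 180 s.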
D2 PAM-2: HTS Assay for Positive Allosteric Modulators of the Human D2 Dopamine Receptor: Primary Screen for Potentiators; HEK293 T-REx D2, calcium flux, EC20 dopamine potentiation; potentiation, % at 10 µM; 340,000 tested, 0.34% active; AID 485347, 2010;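 active means potentiation over 3 SD above the plate norm, cut at about 30% in these data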; further: 0% is about no effect
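Calcium flux readout, no-wash dye, 1 read/s. Inducible HEK293 Trex D2 line, overnight 30 C. Compound alone 180 s (agonist flags), then EC20 dopamine, another 180 s to score potentiation.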
* = called active by the depositor; ? = inconclusive; . = not tested or not shown. Rows were chosen to be rich in hits. Some 2.4% of all compounds tested hit in one or more screens of this group.

SMILES	D2 PAM-1	D2 ag-1	D2 ag-2	D2 antagonist	D2 PAM-2
COc1ccc(C(=O)C2CCCN(Cc3cn[nH]c3-c3ccc(F)cc3)C2)cc1OC (stereo not drawn)	-19	2	0	6	4
O=C(NN1C(=O)c2cc(Br)ccc2NC1c1ccccc1Cl)c1ccncc1 (stereo not drawn)	-20	-4	.	.	.
CC1CC(C)CN(CCCNC(=O)CN2C(=O)CSc3ccc(S(=O)(=O)N4CCCCC4)cc32)C1 (stereo not drawn)	-38	-4	0	52*	-3
COc1cccc2c1Oc1ncccc1N(C(=O)CCC(=O)NCc1ccc(N(C)C)cc1)C2	.	.	1	.	4
O=C(c1cc2ccccc2[nH]1)N(Cc1cccnc1)CC1CCCN(C2CCCCC2)C1 (stereo not drawn)	-26	0	0	39*	-12
CC(NC(=O)c1cccs1)C(c1cccs1)N1CCN(c2ccccc2)CC1 (stereo not drawn)	-4	0	0	7	55*
COCCN1C(=O)c2ccccc2C(C(=O)N2CCN(c3ccccc3)CC2)C1c1ccc(F)cc1 (stereo not drawn)	-19	-1	0	1	-3
CCCCNc1c(-c2ccc(OC)c(SC3CCCCC3)c2)nc2ccc(C)cn12	-9	48*	.	.	.
NC(=O)C1C(c2ccccc2)=C1c1ccccc1	-7	-2	0	38*	-3
Clc1cccc(N/N=C(\Cc2nc3ccccc3[nH]2)c2ccccc2)c1	-23	0	.	.	-1
CC(C)C(C(=O)Nc1ccccc1)N1C(=O)c2ccccc2C1=O (stereo not drawn)	-2	-6	0	-9	-7
N/C(=N\OC(=O)c1ccccc1F)c1cccc([N+](=O)[O-])c1	16	66*	4	6	6
CCc1ccc(NC(=O)C(=O)NNC(=O)c2ccc(OC)cc2)cc1	-1	-5	1	43*	-14
CC(NCc1ccc2c(c1)OCO2)C(=O)N1CCc2ccccc21 (stereo not drawn)	-40	-7	-1	44*	-27
O=C1CC(c2ccco2)CC(O)=C1C=NCCN1CCNCC1 (stereo not drawn)	-1	-1	1	-6	-5
CC(C)=N/N=C1/NC(=O)C(CC(=O)Nc2cc(Cl)ccc2C)S1 (stereo not drawn)	-36	-4	0	46*	-18
CS(=O)(=O)N(CC(N)=O)c1cccc(Br)c1	?	1	1	-4	48*
O=C(Nc1ccc(S(=O)(=O)NC2=NCCCCC2)cc1)c1ccc([N+](=O)[O-])s1	68*	7	0	-20	-3
CCN(CC)CCOC(=O)c1ccc(NC(=O)CCCN2C(=O)/C(=C\c3cccs3)SC2=S)cc1	-56	-4	1	68*	-27
Cc1ccc(S(=O)(=O)N2CCOCC2)cc1C(=O)N1CCOCC1	-3	-2	.	.	18
O=C(Nc1ccnn1C1CCN(Cc2ccccc2)CC1)c1ccccc1Cl	-25	-7	-1	7	-24
O=c1c2oc3ccccc3c2n(Cc2cccc(Cl)c2)c(=O)n1Cc1ccco1	.	.	0	.	0
COc1ccccc1CN1CCC(CNS(=O)(=O)c2cc(-c3onc(C)c3C)ccc2OC)CC1	-30	-3	-1	33*	10
COC(=O)Nc1ccc(S(=O)(=O)N2CCCC(C(=O)Nc3cccnc3)C2)cc1 (stereo not drawn)	-10	1	-1	43*	7
N#CC1c2ccccc2-c2ccccc2N1C(=O)c1ccccc1 (stereo not drawn)	-12	0	.	.	.
SMILES	D2 PAM-1	D2 ag-1	D2 ag-2	D2 antagonist	D2 PAM-2
COc1ccccc1N1CCN(c2c(CN3CCCC3)c(=O)oc3ccccc23)CC1	.	.	0	.	.
CC(=O)NC(c1ccccc1)c1nc(-c2cccc(C(F)(F)F)c2)cs1 (stereo not drawn)	0	-3	.	.	.
Oc1ccc2ccccc2c1C=NC12CN3CCN(CN(C3)C1)C2	102*	11	.	.	.
O=c1cc(CN2CCN(c3ccc(Cl)c(Cl)c3)CC2)c2ccccc2o1	-12	-2	.	.	.
COc1ccc2c(CNCc3ccco3)c(C(=O)O)n(Cc3cccc(F)c3)c2c1	.	.	0	.	0
Cc1cccc(NC(=O)N2CC(=O)Nc3sc4c(c3C2c2ccccc2)CCCC4)c1C (stereo not drawn)	.	.	-1	.	-4
